Measured values from PubChem BioAssay AID602293 (National Center for Advancing Translational Sciences (NCATS), 2012).
Screen size: about 1,300 compounds; about 30 (2%) were called active. Inconclusive results (about 10%) are left out. The call rests on the fitted dose curve; in most records, active means well fitted inhibition curve with a large enough effect; inconclusive means small, poorly fitted or top-dose-only effect; inactive means flat fitted curve, though single readings scatter. Shown is part of a subset that was picked to be rich in actives. A call without a number means that no potency is given here.

experiment: qHTS for antagonists of the Thyroid Stimulation Hormone Receptor: Hit Validation in HTRF Activity in a Luteinizing Hormone Receptor Cell Line; details: LHR-expressing cell line, cAMP HTRF, antagonist mode; series mostly up to 58 µM
Summary of the method: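 Counter-screen on LH receptor–transfected HEK 293 cells: 30 min compound exposure at room temperature in medium containing 100 uM RO 20-1724 phosphodiesterase inhibitor. Cellular cAMP read by competitive HTRF after lysis with d2-cAMP and anti-cAMP antibody (330 nm excitation; 615/660 nm emission).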

Compound	Potency
Cc1cccc2c1NC(=O)C2(c1ccc(O)cc1)c1ccc(O)cc1	inactive
CCC(C)(C)C1CCC(NC(=O)N2CCN(c3ccccc3O)CC2)CC1 (stereo not given)	inactive
Cc1c(N=Nc2c(-c3ccc([N+](=O)[O-])cc3)[nH]n(C(N)=S)c2=O)cccc1[N+](=O)[O-]	inactive
COC(=O)c1c(NC(NC(C)=O)C(Cl)(Cl)Cl)sc2c1CCCC2 (stereo not given)	inactive
Cc1ncsc1CCOC(=O)C1C2CC3CC(C2)CC1C3 (stereo not given)	inactive
COc1ccc(OC)c(NC(=O)c2cc(S(=O)(=O)NCc3ccco3)ccc2F)c1	inactive
O=S(=O)(Nc1cccc(-c2cn3cccnc3n2)c1)c1ccc(-c2ccccc2)cc1	inactive
COc1ccc(CCNC2=C(Cl)C(=O)N(CCc3ccccc3)C2=O)cc1OC	inactive
COc1ccccc1CNC(=O)CSc1nc(N)c(C#N)c(-c2cccs2)c1C#N	inactive
c1ccc2c(CSc3ncnc4nc[nH]c34)cccc2c1	inactive
COc1ccc(S(=O)(=O)N2CCOC23CCN(C(=O)c2ccc(Cl)cc2Cl)CC3)cc1	inactive
Cc1cc(OCC(=O)Nc2cccc(S(=O)(=O)N3CCCC3)c2)ccc1Cl	inactive
O=C(Nc1nc(-c2ccc(Cl)cc2Cl)cs1)c1ccc(OCC2CCCO2)cc1 (stereo not given)	inactive
O=C(NC1C2CC3CC(C2)CC1C3)c1ccc2c(c1)OCO2 (stereo not given)	inactive
O=S1(=O)C=C(Sc2nc3cc(Cl)ccc3o2)c2ccccc21	inactive
COc1ccc(OC)c(CCNC(=O)Cn2nc(C)c3c(C)n(-c4ccc(C)cc4)nc3c2=O)c1	inactive
Cc1ccccc1NC(=O)c1cc2ccccn2n1	inactive
COc1cccc(-c2nc(-c3ccc(NC(=O)c4cccnc4)cc3)no2)c1	inactive
COc1ccc2cc(/C=C3\SC(=S)NC3=O)c(N3CCOCC3)nc2c1	inactive
Cc1ccc(CS(=O)(=O)c2ncc(Cl)c(C(=O)Nc3nnc(C(C)C)s3)n2)cc1	inactive
CN1CCN(C2=CC3=CC(=C(C#N)C#N)CCC3CC2)CC1 (stereo not given)	inactive
COC(=O)Cn1c(=NC(=O)CSC(C)=O)sc2ccccc21	inactive
COC(=O)c1ccc(NC(=O)Nc2ccc(F)c(Cl)c2)cc1	inactive
C=C(C)CNc1cc(S(=O)(=O)N2CCOCC2)ccc1Oc1ccccc1	inactive
O=S(=O)(Nc1cc(Cl)ccc1-n1cncn1)c1cc(Br)ccc1Br	inactive
